# Assay results as given in article PMC4552634, “A New Set of Chemical Starting Points with Plasmodium falciparum Transmission-Blocking Potential for Antimalarial Drug Discovery” (PLoS ONE, 2015).
# Hit rate of the full screen: of about 13,000 compounds, about 3,200 (25%) showed an effect of 50% or more. Some of the results follow.
# Tested on: P. falciparum stage V gametocytes
# Set-up: BacTiter-Glo ATP luminescence viability of purified stage V gametocytes in 384-well plates, per cent inhibition versus DMSO
# Settings: 48 h, 5 µM; inhibitor
row,SMILES,% Inhibition
1,CC(=O)Nc1nc(C(=O)Nc2cccc(-c3ccc4c(cnn4CC4CC4)c3)c2)cs1 [TCMDC-133147],49.64%
2,CSCCCN1CCC(O)(c2ccc3oc(C(=O)Nc4ccc5sc(C)nc5c4)cc3c2)CC1 [TCMDC-124646],11.7%
3,NCc1ccc(CNCc2ccc(-c3ccc(-c4nc5cc(C(F)(F)F)ccc5[nH]4)s3)cc2)cc1.O=C(O)C(F)(F)F [TCMDC-132814],75.71%
4,O=C(NC1CCN(CC2(c3ccccc3F)CCCC2)CC1)c1ccn[nH]1 [TCMDC-124837],65.27%
5,O=C(NCC1CCN(Cc2cccc(F)c2)C1)c1cc(-c2cccc(C(F)(F)F)c2)cs1 (stereo not drawn) [TCMDC-134480],4.488%
6,CC1CN(CC(O)Cn2c3ccc(Br)cc3c3cc(Br)ccc32)CC(C)O1 (stereo not drawn) [TCMDC-124072],94.88%
7,CN(C)CCOc1cc(NC(=O)Nc2ccc(-c3ccccc3)cc2Cl)ccc1I [TCMDC-139140],-41.53%
8,CC1CCCCN1CCCNc1nc(NCc2ccccc2)c2ccccc2n1 (stereo not drawn) [TCMDC-137771],108.4%
9,CCCC(=O)NC(c1ccc(C)cc1)c1ccc2cccnc2c1O (stereo not drawn) [TCMDC-123605],92.74%
10,COc1cccc(CN2CCC(C(=O)Nc3ccc(-c4nc5ccccc5[nH]4)cc3)CC2)c1 [TCMDC-124615],-54.81%
11,COc1ccc(CCN(C)CCOc2ccc(NC(=O)COc3ccc4sc5ccccc5c(=O)c4c3)cc2)cc1OC [TCMDC-132111],31.27%
12,O=C(/C=C/c1ccc(Cl)c(Cl)c1)NCCCCCN1CCC(CCNC(=O)/C=C/c2ccccc2F)CC1 [TCMDC-140006],-17.66%
13,Cc1cc(Nc2ccc(Cl)c(Cl)c2)n2nc(C)nc2n1 [TCMDC-124417],-6.756%
14,CCCNCc1c(O)ccc2c(CNCCC)c(O)ccc12 [TCMDC-137593],-47.95%
15,Cc1ccccc1C1CCN(C2CCC(NC(=O)/C=C/c3cccc(F)c3F)CC2)CC1 (stereo not drawn) [TCMDC-133525],-91.19%
16,CC[C@H]1CN(CCCC(=O)c2ccccc2)CC[C@H]1CCCc1ccnc2ccc(OC(=O)c3ccccc3)cc12 [TCMDC-131478],92.9%
17,Cc1cc(Cl)c(S(=O)(=O)NC(C)(C)C)cc1OCC(=O)NC1CCCCC1 [TCMDC-124352],-13.59%
18,CC(=O)N1c2ccccc2C(C)=CC1(C)C [TCMDC-123928],-1.243%
19,FC(F)(F)c1ccc2[nH]c(-c3ccc(-c4cccc(CN5CCC(CCN6CCCCC6)CC5)c4)cc3)nc2c1 [TCMDC-133941],100.4%
20,O=C(Nc1ccc(Cl)c(C(F)(F)F)c1)NC1CCN(CCCCCNC(=O)C2CC2c2ccc(Cl)c(Cl)c2)CC1 (stereo not drawn) [TCMDC-136260],59.16%
21,Cc1cccc2[nH]c(-c3cccc(-c4cccc(CNC(C)C)c4)c3)nc12 [TCMDC-132738],-9.933%

row,SMILES,% Inhibition
1,O=C(Nc1ccc(-c2cccc(-c3nc4ccc(F)cc4[nH]3)c2)cc1)Nc1ccc(F)c(F)c1F [TCMDC-133235],-6.689%
2,Cc1ccc(/C=C/C(=O)NCCCCCN2CCN(C(=O)Nc3ccc(Cl)c(C(F)(F)F)c3)CC2)cc1 [TCMDC-136099],10.82%
3,COc1cccc2sc(Nc3nc(-c4ccccn4)cs3)nc12 [TCMDC-125543],33.34%
4,O=c1cc(NCCCNCc2cccc(OC(F)(F)C(F)F)c2)[nH]c2ccccc12 [TCMDC-139419],-24.87%
5,Cc1[nH]c2ccc(O)cc2c1C1CCN(CC2CCN(C(=O)/C=C/c3ccc(Cl)c(Cl)c3)CC2)CC1 [TCMDC-140219],39.96%
6,COc1cc2nc(NCCc3ccccc3)nc(NCc3nccs3)c2cc1OC [TCMDC-135436],24.41%
7,CNC(=O)/C=C/c1cc(NC(=O)Nc2cc(C)nc3c(F)cccc23)ccc1OC [TCMDC-140324],-6.922%
8,CCc1cc2c(=O)c(-c3nc(C)cs3)c(N)oc2c(CN2CCCCC2)c1O [TCMDC-124016],0.6377%
9,CN1CCN(c2cc(-c3cccnc3)nc(-c3ccncc3)n2)CC1 [TCMDC-125593],52.46%
10,Cc1c(-c2ccc3c(c2)C(NCCCN2CCCCC2)CC3)cnc(N)c1C (stereo not drawn) [TCMDC-138320],53.54%
11,COc1cc2c(c(Cl)c1OC)CCN(Cc1ccccc1)CC2c1ccc(NC(=O)C(F)(F)F)cc1 (stereo not drawn) [TCMDC-132075],32.93%
12,CCN1CCN(c2cc(C)c3cc(NC(=O)c4ccc([N+](=O)[O-])c(C)c4)ccc3n2)CC1 [TCMDC-125576],24.57%
13,CCCSc1nc2c(c(=O)n1Cc1ccco1)C1(CCCCC1)Cc1ccccc1-2 [TCMDC-123897],-0.1623%
14,O=C(/C=C/c1ccc(Cl)c(Cl)c1)NCCCCCN1C2CCC1CC(c1c[nH]c3ccccc13)C2 (stereo not drawn) [TCMDC-139239],-9.344%
15,COCCNCc1ccc(-c2ccc3c(Nc4ccc(Cl)cc4F)ccnc3c2)o1 [TCMDC-138390],17.71%
16,CS(=O)(=O)Cc1ccc(Nc2nccc(-c3c(-c4cccc(C(=O)Nc5c(F)cccc5F)c4)nn4ccccc34)n2)cc1 [TCMDC-135742],-95.17%
17,Nc1nc(N)c2c(ccc3c2ccn3CC2CC2)n1 [TCMDC-123991],40.96%
18,O=C(N[C@@H](CC1CCCCC1)C(=O)NC1CCCCCC1)c1ccc(O)c(-c2ccc(Cl)c(Cl)c2)c1 [TCMDC-140847],37.48%
19,COc1ccc2c(NN=Cc3ccncc3)cc(C)nc2c1 [TCMDC-142038],85.05%
20,Cc1nc(-c2ccccc2)nc(N2CCN(C(=O)c3ccco3)CC2)c1Cc1ccccc1F [TCMDC-124778],-3.417%
21,COc1ccc(-c2ccc(CNCc3ccccc3)cc2)cc1S(=O)(=O)NCCN1CCCC1 [TCMDC-132230],103.5%
